Inconclusive results are not listed. Calls of active or inactive are those of the source. Unless noted, the call rests on the fitted dose curve; in most records, active means well fitted curve in the direction sought with a large enough effect in the repeat runs; inconclusive means weak or mixed curves; inactive means no such curve, though single readings can be large; an effect the other way counts as inactive or inconclusive.
Key:
Aromatase (Homo sapiens) = Aromatase (Homo sapiens) (UniProt P11511); assay: qHTS assay to identify aromatase inhibitors (AID 743083); further: nearly all actives have a fitted effect of over 55% in size; further: potency means the concentration at half of the fitted maximal effect
Aromatase (Homo sapiens), sequence (P11511 whole entry, looked up): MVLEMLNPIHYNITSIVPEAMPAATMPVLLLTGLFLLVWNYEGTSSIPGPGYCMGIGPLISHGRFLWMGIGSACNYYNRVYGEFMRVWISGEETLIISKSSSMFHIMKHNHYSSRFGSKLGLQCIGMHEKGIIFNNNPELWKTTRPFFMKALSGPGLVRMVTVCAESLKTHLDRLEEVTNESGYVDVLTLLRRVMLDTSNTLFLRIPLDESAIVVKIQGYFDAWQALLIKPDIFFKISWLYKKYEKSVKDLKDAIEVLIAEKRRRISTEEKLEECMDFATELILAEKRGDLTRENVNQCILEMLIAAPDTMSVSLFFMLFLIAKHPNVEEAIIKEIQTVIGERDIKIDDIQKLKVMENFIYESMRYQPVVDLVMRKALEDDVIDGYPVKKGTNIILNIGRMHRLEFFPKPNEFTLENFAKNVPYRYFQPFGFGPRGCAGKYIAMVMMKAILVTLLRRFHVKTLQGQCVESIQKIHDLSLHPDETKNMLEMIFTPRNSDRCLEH

[1] = qHTS assay for small molecule agonists of the p53 signaling pathway - cell viability (AID 651633; calls by dose curve; further: nearly all actives have a fitted effect of over 30% in size; further: potency means the concentration at half of the fitted maximal effect)
Outline: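 p53RE-bla cells were treated with compound for 16 hours at 37 C. Cytotoxicity was then measured as CellTiter-Glo luminescence after 30 min at room temperature.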

[2] = qHTS assay to test for compound auto fluorescence at 590 nm (red) in HepG2 cells (AID 720674)
Outline: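 Seeding: 2,000 HepG2 cells/well, MEM/10% FBS, overnight 37 C. Dosing: compound vs DMSO. Incubation: 1 hr, 37 C, 5% CO2. Read: fluorescence 540 ex/590 em, Rose Bengal sodium as red reference.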

[3] = qHTS assay to test for compound auto fluorescence at 535 nm (green) in HepG2 cells (AID 720675)
[4] = qHTS assay to test for compound auto fluorescence at 460 nm (blue) in HEK293 cells (AID 720678)
Outline: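 After cell attachment (4-5 hr, 37C), compounds were pinned onto HEK293 monolayers in 10% dialyzed FBS medium. The blue channel (405/460 nm) was read following overnight culture. Equivalency was calculated against triamterene.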

[5] = qHTS assay to test for compound auto fluorescence at 590 nm (red) in HEK293 cells (AID 720679)
Outline: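 Plates of HEK293 cells (10% dialyzed FBS) are treated with 23 nL compound or DMSO vehicle after a 4-5 hr attachment period, incubated overnight at 37C, and read for red fluorescence at 540/590nm.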

[6] = qHTS assay to test for compound auto fluorescence at 460 nm (blue) in HEK293 cell free culture (AID 720681)
Outline: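 Compounds were added to cell-free DMEM with 10% FBS and fluorescence read directly. The blue channel used 405 nm excitation and 460 nm emission, with triamterene as the reference fluorophore.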

[7] = qHTS assay to test for compound auto fluorescence at 535 nm (green) in HEK293 cell free culture (AID 720682)
Outline: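 Each library compound, or DMSO control, is added by pintool to medium alone, comprising DMEM and 10% FBS. Emission at 535 nm following 485 nm excitation is quantified against fluorescein.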

[8] = qHTS assay to test for compound auto fluorescence at 590 nm (red) in HEK293 cell free culture (AID 720683)
Outline: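 Cell-free wells of DMEM with 10% FBS received compound, and intrinsic fluorescence was read at excitation/emission 540/590 nm. Values expressed as equivalence to Rose Bengal sodium.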

[9] = qHTS assay to test for compound auto fluorescence at 590 nm (red) in HepG2 cell free culture (AID 720684)
Outline: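 Compound was pinned into wells holding MEM with 10% FBS and no cells, and red fluorescence was read at Ex/Em 540/590 nm. Signal is expressed as auto fluorescence equivalency relative to Rose Bengal sodium.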

[10] = qHTS assay to test for compound auto fluorescence at 535 nm (green) in HepG2 cell free culture (AID 720686)
[11] = qHTS assay to test for compound auto fluorescence at 460 nm (blue) in HepG2 cells (AID 720687)
Outline: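 HepG2 cells in MEM with 10% FBS, attached overnight at 37 C, were exposed to compound or DMSO for 1 hr at 37 C, 5% CO2. Blue fluorescence was read at 405/460 nm, with triamterene as reference fluorophore.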

[12] = qHTS assay to identify small molecule antagonists of the glucocorticoid receptor (GR) signaling pathway - cell viability counter screen (AID 720693); further: nearly all actives have a fitted effect of over 55% in size; further: potency means the concentration at half of the fitted maximal effect
[13] = qHTS assay for identifying genotoxic compounds that show differential cytotoxicity against isogenic chicken DT40 cell lines with known DNA damage response pathways - Rad54/Ku70 mutant cell line (AID 743015); further: nearly all actives have a fitted effect of over 60% in size; further: potency means the concentration at half of the fitted maximal effect
[14] = qHTS assay to identify small molecule antagonists of the androgen receptor (AR) signaling pathway - cell viability counter screen (AID 743033; further: nearly all actives have a fitted effect of over 45% in size)
[15] = qHTS assay to identify small molecule antagonists of the estrogen receptor alpha (ER-alpha) signaling pathway - cell viability counter screen (AID 743074; calls by dose curve;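 further: HEK293 cells carrying ER-alpha-UAS-bla reporter stimulated with 17beta-estradiol; nearly all actives have a fitted effect of over 45% in size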; further: potency means the concentration at half of the fitted maximal effect)
[16] = qHTS assay to identify aromatase inhibitors - cell viability counter screen (AID 743084);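 further: cells stimulated with testosterone during compound exposure; nearly all actives have a fitted effect of over 55% in size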
[17] = qHTS assay to identify small molecule that activate the aryl hydrocarbon receptor (AhR) signaling pathway - cell viability counter screen (AID 743086); further: nearly all actives have a fitted effect of over 45% in size; further: potency means the concentration at half of the fitted maximal effect
Outline: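 HepG2-AhR-luc (HG2L7.5c1) cells, 4000/well, treated 24 h at 37 C with compound; viability measured as CellTiter-Fluor fluorescence after 30 min in the same wells as the luciferase read.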

[18] = qHTS assay for small molecule disruptors of the mitochondrial membrane potential - cell viability (AID 720634; calls by dose curve;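 further: human HepG2 liver cancer cells; series mostly up to about 83 µM; nearly all actives have a fitted effect of over 20% in size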)
Outline: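 After overnight attachment at 37 C, HepG2 cells received compound or DMSO vehicle for 1 hr. Viability is then taken from ATP-driven luminescence following a 30 min room-temperature CellTiter-Glo step.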

[19] = target: Aryl hydrocarbon receptor (Homo sapiens) (UniProt P35869); assay: qHTS assay to identify small molecule that activate the aryl hydrocarbon receptor (AhR) signaling pathway (AID 743085); further: nearly all actives have a fitted effect of over 15% in size; further: potency means the concentration at half of the fitted maximal effect
Aryl hydrocarbon receptor (Homo sapiens), sequence (P35869 whole entry, looked up): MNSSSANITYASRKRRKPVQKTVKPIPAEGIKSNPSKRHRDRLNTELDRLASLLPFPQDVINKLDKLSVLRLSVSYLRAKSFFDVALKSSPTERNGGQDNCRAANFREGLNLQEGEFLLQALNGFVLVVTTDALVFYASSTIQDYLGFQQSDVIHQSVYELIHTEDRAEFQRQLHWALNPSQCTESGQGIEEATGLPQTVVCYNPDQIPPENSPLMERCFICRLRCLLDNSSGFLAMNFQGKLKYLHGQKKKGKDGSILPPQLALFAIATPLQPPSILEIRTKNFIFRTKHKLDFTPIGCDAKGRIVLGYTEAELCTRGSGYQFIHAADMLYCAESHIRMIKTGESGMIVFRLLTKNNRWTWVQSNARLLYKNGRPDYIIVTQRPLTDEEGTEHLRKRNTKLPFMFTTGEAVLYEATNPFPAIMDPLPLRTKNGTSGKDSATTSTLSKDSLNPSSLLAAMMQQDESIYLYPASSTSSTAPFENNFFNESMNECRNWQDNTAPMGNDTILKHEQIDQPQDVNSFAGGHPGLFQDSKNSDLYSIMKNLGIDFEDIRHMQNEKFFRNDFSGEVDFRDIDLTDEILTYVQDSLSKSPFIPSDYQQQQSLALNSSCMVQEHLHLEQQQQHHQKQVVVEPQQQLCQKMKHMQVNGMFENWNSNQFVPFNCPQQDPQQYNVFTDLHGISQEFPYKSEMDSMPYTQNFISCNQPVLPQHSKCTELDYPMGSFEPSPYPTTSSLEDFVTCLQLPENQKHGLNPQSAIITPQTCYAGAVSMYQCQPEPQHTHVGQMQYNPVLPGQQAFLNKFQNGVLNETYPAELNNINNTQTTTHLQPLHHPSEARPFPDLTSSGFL
Outline: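 Stably transfected human liver carcinoma cells (HG2L7.5c1; 20 DRE-firefly luciferase) were incubated 5 h, dosed, and kept 24 h at 37C. Agonism was scored from increased luciferase luminescence.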

Measured: Potency

COc1cc([C@@H]2c3cc4c(cc3[C@H](O)[C@H]3COC(=O)[C@H]23)OCO4)cc(OC)c1OC
inactive: Aromatase (Homo sapiens)

C#CC(C)(O)CC (stereo unspecified)
not listed: [18] | [19]
inactive: all other assays above

C[C@@H]([C@H](O)c1ccccc1)N(C)C
inactive: all assays above

O=C(Cl)c1cccc(C(=O)Cl)c1
inactive: Aromatase (Homo sapiens) | [19]

CCCCCc1cc(O)c2c(c1)OC(C)(C)c1ccc(C)cc1-2
active: [1] 11.9 µM | [12] 13.4 µM | [13] 11.9 µM | [15] 23.9 µM | Aromatase (Homo sapiens) 13.3 µM | [19] 3.35 µM
not listed: [16] | [17] | [18]
inactive: all other assays above

CN(C)CCCCCCN(C)C (tested in a mixture with another compound)
not listed: [15]
inactive: all other assays above

Cc1c(N)cccc1N
active: [19] 27.9 µM
inactive: Aromatase (Homo sapiens)

CCOC(=O)C1(c2ccccc2)CCCN(C)CC1 (stereo unspecified)
inactive: all assays above

O.O.O.O=C([O-])C(O)C(O)C(=O)[O-].O=C([O-])C(O)C(O)C(=O)[O-].[K+].[K+].[Sb].[Sb] (stereo unspecified)
active: [13] 11.9 µM
not listed: Aromatase (Homo sapiens) | [1] | [14]
inactive: all other assays above

CN1[C@@H]2CC[C@H]1CC(OC(=O)C(CO)c1ccccc1)C2 (stereo partly specified)
inactive: Aromatase (Homo sapiens)

COc1ccc(OC)c(C[C@H](C)N)c1
not listed: [1] | [11] | [15]
inactive: all other assays above

Cc1ccc(C)cc1
inactive: Aromatase (Homo sapiens)

C[N+](C)(C)CCCCCCCCCC[N+](C)(C)C
inactive: Aromatase (Homo sapiens) | [19]

Clc1cc(Cl)c(Cl)cc1Cl
inactive: Aromatase (Homo sapiens) | [19]

C[C@@H](N)C(=O)c1ccccc1
not listed: [15] | [19]
inactive: all other assays above

COc1ccc(C)cc1N
inactive: Aromatase (Homo sapiens) | [19]

Clc1ccc(Cl)c(Cl)c1Cl
inactive: Aromatase (Homo sapiens) | [19]

CC(=O)OC(C)=O
inactive: [19]

O=P1(N(CCCl)CCCl)NC(OO)CCO1 (stereo unspecified)
not listed: [12]
inactive: all other assays above

COc1ccc(OC)c([C@@H](O)[C@H](C)N)c1
inactive: all assays above

c1ccc2c(c1)ccc1ncccc12
inactive: Aromatase (Homo sapiens) | [19]

Oc1ccc2c3c1O[C@H]1[C@@H](O)CC[C@@]4(O)[C@@H](C2)N(CC2CCC2)CC[C@]314
inactive: all assays above

C[N+]1([O-])[C@@H]2CC(OC(=O)[C@H](CO)c3ccccc3)C[C@H]1[C@@H]1O[C@@H]12 (stereo partly specified)
inactive: all assays above

F/C(COc1ccc2c(c1)[nH]c1ccccc12)=C1/CN2CCC1CC2
active: [13] 7.5 µM | [19] 10.6 µM | [17] 21.1 µM
not listed: Aromatase (Homo sapiens) | [15] | [16]
inactive: all other assays above

C[C@]12CC[C@H]3[C@@H](CCC4=C(O)C(=O)CC[C@@H]43)[C@@H]1CC[C@@H]2OC(=O)CCC1CCCC1
inactive: all assays above

CCN(CC)CCO[C@H]1CC[C@@]2(C)C(=CC[C@@H]3[C@@H]2CC[C@]2(C)C(=O)CC[C@@H]32)C1
active: [13] 1.33 µM
not listed: [15]
inactive: all other assays above

O[C@H]1[C@H]2[C@H](O)CCCN2C[C@H]1O
inactive: all assays above

CCON=O
inactive: all assays above

COc1ccc2c3c1O[C@H]1[C@@H](O)C=C[C@H]4[C@@H](C2)NCC[C@@]341
inactive: all assays above

O=c1[nH]cc(N(CCCl)CCCl)c(=O)[nH]1
not listed: [15] | [18]
inactive: all other assays above

CC(=O)[C@H]1CC[C@H]2[C@@H]3CC[C@@H]4C[C@H](O)CC[C@]4(C)[C@H]3CC[C@]12C
not listed: [1]
inactive: all other assays above
